# Sampled rows, rich in hits. Any-hit rate of the full collection: about 2.5%.
# CHT allo act: allosterically activates the human high affinity choline transporter. B-score at 10 µM. 310,000 tested, 0.49% active. CHT-expressing cells, membrane potential dye, choline EC20; stronger effect = higher value; LV-AA mutant CHT in HEK293 cells. Q9GZV3;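 active = initial fluorescence not abnormally high and integrated response B-score, plate-corrected, over 3 SD above library mean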
# PKA-R2B activ: activates the human PKA-R2B holoenzyme complex. PKA-R2B holoenzyme dissociation, Cy5-IP20 fluorescence polarization; R2B truncated from residue 108, S112A mutant; 0% DMSO only, 100% 113 µM cGMP. activation, % at 11.4 µM. 340,000 tested, 0.079% active. P22694+P31323;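 active = activation above a cutoff set at the mean over all compounds plus 3 SD, cut at about 18% in these data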;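 also: higher means more holoenzyme dissociation and a rise in polarization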
# CHT block: human CHT choline transport inhibition; B-score at 10 µM; CHT-expressing cells, membrane potential dye, choline response; stronger effect = lower value; 310,000 tested, 0.86% active; Q9GZV3;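 active = B-score over 3 SD under the library average, and starting fluorescence ratio not unusually high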;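 also: choline stimulus applied at its EC90 after an EC20 pre-addition; B-score computed on integrated fluorescence ratio after choline addition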
# TMEM16A act: mouse TMEM16A channel activation, primary screen; B-score at 10 µM; HEK293 TMEM16A/YFP-H148Q/I152L, iodide quench fluorescence; stronger effect = lower value; AID 623877; 340,000 tested, 0.3% active;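 active = fluorescence-ratio B-score plate-corrected deviation score at least 3 library SD below zero, with starting fluorescence score within 5 deviations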;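 also: channel opened by trigger with iodide after compound preincubation; score built on the fluorescence ratio of max minus min over baseline; more negative score means more quench and so TMEM16A activation or potentiation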
# TMEM16A inh: inhibitors of mouse TMEM16A calcium-activated chloride channel; 310,000 tested, 1.2% active; HEK293 TMEM16A/YFP iodide influx fluorescence, ionomycin; Q8BHY3; normalized B-score (activity score, 25-100; higher = stronger inhibition) at 10 µM;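 active = ratio plate-corrected score three or more library SD toward inhibition, starting fluorescence score within five deviations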;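 also: score derived from kinetic fluorescence span divided by baseline fluorescence per well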
# PKA-R1A act: PKA-R1A complex activation. 340,000 tested, 0.083% active. PKA-R1A dissociation, Cy5-IP20 fluorescence polarization; scaled: DMSO 0%, 113 µM cGMP 100%. activation, % at 11.4 µM. P00514+P68181;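 active = percent activation above the mean of all tested compounds plus 3 SD, cut at about 19% in these data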;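 also: higher means more PKAc released from R1A so a rise in polarization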
# TMEM16A reconf: re-confirmation of mouse TMEM16A chloride channel inhibitors. shares compounds with TMEM16A inh. HEK293 TMEM16A/YFP-H148Q, iodide quench fluorescence; ionomycin added to raise cell calcium. inhibition, % at 10 µM. 2,300 tested, 39% active;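 active = mean duplicate percent inhibition, scaled so buffer wells are 0 and the reference blocker 100, over three buffer SD above buffer mean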
# HEK293 Ca mobil: counter-screen for TMEM16A inhibitors: effect on calcium mobilization. shares compounds with TMEM16A inh. TMEM16A/YFP HEK293, Fluo4 calcium mobilization. calcium response (% of ionomycin), % at 10 µM. 2,300 tested, 2% active. AID 652231;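 active = duplicate-averaged calcium signal over 20% of the ionomycin maximum, relative to buffer baseline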;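 also: each well's signal is peak minus trough fluorescence divided by its pre-addition baseline; 0% = buffer wells and 100% = ionomycin wells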
# Parental YFP cnt: acts in parental YFP-HEK293 cells lacking TMEM16A, counter-screen | shares compounds with TMEM16A inh | AID 652233 | YFP ratio F(max-min)/F0 at 10 µM | iodide YFP quench, ionomycin | 2,300 tested, under 10 active;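 active = yellow fluorescent protein signal ratio exceeding the buffer control mean by over 5 SD of those controls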;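 also: ratio is mean of duplicate wells from kinetic YFP trace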
# ClC-1 inh: blocks the rat ClC-1 voltage-dependent chloride channel. CHO ClC-1-YFP, iodide influx fluorescence quench; iodide control reads 0, buffer control 100. ratio percent, % at 10 µM. 2,300 tested, under 10 active. shares compounds with TMEM16A inh;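 active = duplicate-mean ratio percent above the mean of iodide-only control wells, which defines zero, plus 5 of their SD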;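 also: higher percent means stronger block of ClC-1 iodide influx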
# Target sequence (P35524 whole entry, looked up): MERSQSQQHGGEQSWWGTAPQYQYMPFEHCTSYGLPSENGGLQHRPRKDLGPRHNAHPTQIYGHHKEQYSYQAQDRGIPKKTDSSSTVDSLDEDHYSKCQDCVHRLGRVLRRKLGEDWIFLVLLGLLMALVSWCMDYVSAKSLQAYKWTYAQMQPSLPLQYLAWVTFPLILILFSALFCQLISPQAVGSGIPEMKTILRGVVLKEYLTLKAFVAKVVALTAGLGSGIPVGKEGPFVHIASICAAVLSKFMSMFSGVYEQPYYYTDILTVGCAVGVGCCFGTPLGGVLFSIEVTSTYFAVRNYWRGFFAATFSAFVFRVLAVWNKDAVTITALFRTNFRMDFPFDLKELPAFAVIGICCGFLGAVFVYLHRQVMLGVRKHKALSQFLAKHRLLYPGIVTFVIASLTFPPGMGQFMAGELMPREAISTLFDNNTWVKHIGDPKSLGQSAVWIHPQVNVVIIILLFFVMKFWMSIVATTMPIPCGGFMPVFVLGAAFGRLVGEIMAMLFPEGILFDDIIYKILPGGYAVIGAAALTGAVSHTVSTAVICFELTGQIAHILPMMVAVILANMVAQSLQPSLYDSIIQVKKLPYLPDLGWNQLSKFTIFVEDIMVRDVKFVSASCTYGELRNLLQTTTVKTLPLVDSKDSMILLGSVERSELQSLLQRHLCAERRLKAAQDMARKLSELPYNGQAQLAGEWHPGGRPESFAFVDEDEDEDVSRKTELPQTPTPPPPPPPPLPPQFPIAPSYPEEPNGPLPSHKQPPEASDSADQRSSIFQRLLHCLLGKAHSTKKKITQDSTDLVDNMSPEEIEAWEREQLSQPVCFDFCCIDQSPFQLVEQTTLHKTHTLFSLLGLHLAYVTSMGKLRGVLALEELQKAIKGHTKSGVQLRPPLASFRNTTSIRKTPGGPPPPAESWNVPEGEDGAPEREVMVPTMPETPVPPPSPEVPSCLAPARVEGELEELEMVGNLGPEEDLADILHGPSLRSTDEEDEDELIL
# Numbers without * were called inactive; i = inactive; x = no result shown.
SMILES,CHT allo act,PKA-R2B activ,CHT block,TMEM16A act,TMEM16A inh,PKA-R1A act,TMEM16A reconf,HEK293 Ca mobil,Parental YFP cnt,ClC-1 inh
CN(C)CCNC(=O)Cn1ccc2cc(S(=O)(=O)N3CCCCC3)ccc21,i,1,i,i,i,-4,x,x,x,x
CC(OC(=O)c1ccc(NC(=O)CC#N)cc1)C(=O)Nc1nc(-c2ccccc2)cs1 (configuration not stated),i,-13,i,i,100*,-9,22%*,i,-0.8,-4
COc1ccc(CNC(=O)CN(c2ccccc2)S(=O)(=O)c2ccccc2[N+](=O)[O-])cc1,i,-11,i,i,i,-8,x,x,x,x
COc1ccccc1N1CCN(C(c2ccc(Cl)cc2)c2nnnn2C(C)(C)C)CC1 (configuration not stated),i,0,i,i,100*,-6,i,i,-1.2,-22
Nc1nnc(Cc2ccccc2)s1,i,6,i,i,i,4,x,x,x,x
COc1ccc(C(=O)c2sc(Nc3ccccc3)nc2C)cc1,i,0,i,i,i,0,i,i,-0.96,-14
Cc1cccc(NC(=O)/C(C#N)=C\c2cccnc2)c1,i,6,i,i,25*,-7,28%*,i,-0.98,-12
Cc1ccc(C)c(NC(=O)c2cc(C)nc3ccccc23)c1,i,6,i,i,i,-3,x,x,x,x
O=C(Nc1nc(-c2cccs2)cs1)c1ccc(Cl)cc1,i,-3,i,i,i,-3,x,x,x,x
CCN1CCS/C1=C\C=C\C1=[N+](CC)CCS1,x,0,x,i,x,-3,x,x,x,x
CC(C)OC(=O)c1c(NS(=O)(=O)c2ccccc2)sc2c1CCCC2,i,4,i,i,100*,3,72%*,i,-0.87,-4
COc1ccc(OC)c(S(=O)(=O)Nc2ccc(Oc3ccccc3)cc2)c1,i,-5,i,i,25*,-6,i,i,-1.1,-13
Cc1cc(C)c2cc3c(N)c(C(=O)Nc4c(C)[nH]c(=O)[nH]c4=O)sc3nc2c1,i,1,i,i,i,-4,i,28%*,-1.1,10
Oc1ccc(-c2[nH]ncc2-c2ccc(Cl)cc2)c(O)c1,i,-14,i,i,25*,-8,i,i,-1.4,-3
O=C1c2ccccc2-c2nnc(-c3ccccc3)cc21,i,-3,i,i,i,-1,x,x,x,x
O=S(=O)(Nc1ccc(Cl)cc1)c1ccc2c(c1)CCO2,i,5,i,i,25*,-3,i,i,-0.93,-8
C=CCOC(=O)C1=C(C)NC(C)=C(C(=O)OCC=C)C1c1ccco1,i,-10,i,i,i,-17,i,i,-0.96,-4
CC(C)Cn1c(N)c(C(=O)COC(=O)c2ccccc2F)c(=O)n(C)c1=O,i,-4,i,i,i,-7,x,x,x,x
C/C(CC1CC(C)(C)OC1=O)=N\NC(N)=S (configuration not stated),i,x,i,i,i,x,x,x,x,x

# Source: PubChem
